Shown are actives, neighbours in structure and some others; about 7.2% of the full set was active somewhere.
FMDV inh – foot and mouth disease virus antiviral activity. FMDV antiviral cell-based qHTS. Potency, µM (top dose mostly 57.9 µM), for the others: top-dose activity change, negative = inhibition, usual class: inhibitors. 410,000 tested, 1.2% active. AID 1159524; calls by dose curve; tested in HEK293T cells; further: read-out not given here; nearly all actives have a fitted effect of over 45% in size
HCV inhibitor – inhibitors of hepatitis C virus infection. Huh7.5.1 HCVcc-Cre infection, luciferase reporter, 44 h. Potency, µM (titrated, usually from 41.8 µM), for inactives: at the highest dose activity change, negative = inhibition, actives largely listed as inhibitors. 340,000 tested, 3.4% active
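Infectious HCVcc-Cre (~0.5 moi) was added to cells just after compound, with cells seeded 4 h earlier at 1,000 per well. Luciferase activity after 44 h culture reported infection; substrate was incubated 15 min at room temperature before reading.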
Sm TGR inh – blocks Schistosoma mansoni thioredoxin glutathione reductase | purified TGR, DTNB reduction, TNB absorbance 405 nm | Potency, µM (series often up to 114 µM), for inactives: top-dose activity change, negative = inhibition, actives largely listed as inhibitors | 360,000 tested, 3% active; further: nearly all actives have a fitted effect of over 60% in size
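TGR 20 nM + NADPH 100 uM (dispensed conc.), cpd preinc 15 min RT; start with NADPH (500 uM addition) then DTNB (15 mM addition). Kinetic TNB absorbance, 405 nm filter. Four-parameter Hill fit across titration.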
RE007 growth inh – less growth of the S. pombe RE007 Vpr strain; S. pombe RE007 Vpr strain, BacTiter-Glo ATP luminescence, 24 h; Potency, µM (top dose mostly 92.2 µM), inactives show top-dose activity change, negative = less growth, most hits filed as inhibitors; 360,000 tested, 0.21% active; AID 651644; active means well fitted falling curve with a large enough effect; inconclusive means small, poorly fitted or top-dose-only effect; inactive means no such curve, though single readings can be large or run the other way; further: nearly all actives have a fitted effect of over 50% in size
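Fission yeast RE007 carrying one integrated HIV-1 vpr copy, seeded at OD 0.01 in PMG+AL medium with 23 nL pinned compound. Grown 24 h at 30 degrees; viability read by BacTiter-Glo luminescence after 5 min.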
LASV entry inh – inhibitors of Lassa virus binding or cell entry; Potency, µM (titrated, usually from 37.9 µM), without a hit: top-dose activity change, negative = inhibition, actives largely listed as inhibitors; 300,000 tested, 1.2% active; Lassa virus pseudotype entry inhibition, cell reporter; calls by dose curve; tested in HEK293 cells; further: nearly all actives have a fitted effect of over 50% in size
Marburg entry inh – Marburg virus entry inhibition | Potency, µM (top dose mostly 37.8 µM), inactives show at the highest dose activity change, negative = inhibition, usual class: inhibitors | Marburg virus pseudotyped entry inhibition, cell reporter | 300,000 tested, 1.8% active; calls by dose curve; tested in HEK293 cells
Numbers without * were called inactive; ? = inconclusive; . = not tested or not shown; [ ] = another dose, or the depositor's remark. Unless noted, the call rests on the fitted dose curve; in most records, active means well fitted curve in the direction sought with a large enough effect; inconclusive means small, poorly fitted or top-dose-only effect, or another doubt; inactive means no such curve, though single readings can be large; an effect the other way counts as inactive or inconclusive. On the % scale 0 is the no-effect control and ±100 the full control effect; potency means the concentration at half of the fitted maximal effect.

SMILES	FMDV inh	HCV inhibitor	Sm TGR inh	RE007 growth inh	LASV entry inh	Marburg entry inh
CCc1cc(C(=O)N2CCCC(N3CCN(c4cccc(C(F)(F)F)c4)CC3)C2)n(C)n1 (configuration not stated)	?	10µM*	-1.7%	-6.5%	.	.
Cc1ccc(N2C(=O)c3ccccc3C2C(=O)c2ccc(C)c(C)c2O)cc1 (configuration not stated)	13.3%	-28.6%	4.47µM*	2.6%	?	-7.1%
COc1ccc2ccc(O)c(CN(C)CC(=O)Nc3ccccc3C(F)(F)F)c2c1	-22.6%	2.4%	1.78µM*	-12.3%	-3.9%	-18.2%[46.1 µM]
Cc1cc2nc(-c3ccc(OCc4ccccc4C)cc3)cc(C(F)(F)F)n2n1	-25.8%	.	1.5%	.	-7.2%[46.1 µM]	2.6%[46.1 µM]
COC(=O)C1=C(C)N(Cc2ccc(C)cc2)C(=O)/C1=C\c1cc(OC)c(OC)c(OC)c1	20µM*	?	-23.2%	-14.4%	?	?
Cc1ccccc1C1(CC(=O)N2CC3(C)CC2CC(C)(C)C3)CC(=O)N(Cc2cccnc2)C1=O (configuration not stated)	12.2%	.	.	.	.	.
Nc1ncnc2c1ncn2C1OC(CO)C(O)C1N (configuration not stated)	0.0%	5.8%	4.2%	3.9%	.	.
COc1ccc(Br)cc1C(=O)Nc1ccc(O)cc1	.	3.98µM*	3.4%	8.0%	-10.2%	25.3%
COCc1[nH]c(=S)c(C#N)cc1C(=O)OC	-14.8%	-14.3%	20µM*	16.4%	9.6%	29.2%[46.1 µM]
NNC(=O)c1ccc(N2CCCCCC2)c([N+](=O)[O-])c1	2.4%	?	-0.5%	-14.1%	-21.6%	-15.5%
COc1ccc(C(=O)COC(=O)c2cc(-c3cccs3)nc3ccccc23)cc1	61.8%	.	-0.2%	.	11.2µM*	1.5%[46.1 µM]
COc1cccc2c1Oc1ncccc1N(C(=O)Nc1ccc(F)c(Cl)c1)C2	-29.6%	.	3.4%	.	6.4%[46.1 µM]	.
CCOc1ccc(NC(=O)CCS(=O)(=O)c2ccc3nc(C)sc3c2)cc1	-9.0%	.	4.3%	.	9.2%[46.1 µM]	.
CCOc1cc2c(cc1O)C(=NO)CC1C2CCC2(C)C(O)CCC12 (configuration not stated)	0.0%	?	.	-18.2%	?	?
COc1ccc(NC(=O)c2oc3ccccc3c2NC(=O)Cc2ccc(F)cc2)c(OC)c1	-20.5%	.	7.2%	.	-10.6%[46.1 µM]	-21.3%[46.1 µM]
COc1ccccc1OCC(=O)N(Cc1ccc(Cl)cc1)CC1CCCO1 (configuration not stated)	0.4%	.	-5.5%	.	-18.0%[46.1 µM]	5.1%[46.1 µM]
C=C(C)C(=O)C=CC=Cc1ccccc1	.	.	.	.	?	-87.0%[14.2 µM]
O=C(C1CCN(c2ncnc3c2nc2n3CCCCC2)CC1)N1CCN(c2ccc(F)cc2)CC1	31.6µM*	13.7%	-14.9%	31.3%	-11.5%[46.1 µM]	.
COc1ccc2[nH]c(C)c(CCNc3ccc(C(F)(F)F)cc3[N+](=O)[O-])c2c1	?	-9.0%	-4.4%	-13.8%	-2.2%	2.51µM*
COc1ccc(-c2cc(C#N)nc(N3CCNCC3)n2)cc1	-24.1%	-19.6%	3.1%	-13.2%	49.6%	?
O=C1CCCC2=C1C(Cc1ccccc1)C1=C(CCCC1=O)O2	8.9%	11.5%	10µM*	0.2%	-0.1%	10.9%
Cn1cnc(S(=O)(=O)N2CCC(C(=O)Nc3ccc(OC(F)(F)F)cc3)CC2)c1	-12.7%	.	4.9%	.	18.0%[46.1 µM]	.
Cc1ccc(Cn2c(C(=O)Nc3cccc(Cl)c3)cc3sccc32)cc1	0.0%	.	7.5%	.	-9.1%[46.1 µM]	?
Cc1ccc2c(c1)cc(CN(C)Cc1nc(C)cs1)c(=O)n2C	6.0%	.	.	.	.	.
CC(=O)Nc1ccc(C=NNc2nnc(NN=Cc3ccc(NC(C)=O)cc3)c3ccccc23)cc1	-9.1%	22.4µM*	.	3.7%	1.58µM*	?
SMILES	FMDV inh	HCV inhibitor	Sm TGR inh	RE007 growth inh	LASV entry inh	Marburg entry inh
Clc1ccc(C(c2ccccc2)N2CCN(c3ccccn3)CC2)cc1 (configuration not stated)	?	-15.1%	-0.8%	-27.4%	-20.5%	-11.7%
O=C(COC(=O)C1CC(=O)N(Cc2ccco2)C1)Nc1ccc(F)cc1F (configuration not stated)	-8.8%	2.5%	.	2.8%	.	.
CC(C)c1nnc(NC(=O)c2nc(S(=O)(=O)Cc3ccccc3F)ncc2Cl)s1	28.2µM*	?	31.6µM*	-9.1%	.	.
O=C1C(c2ccncc2)=C(O)c2ccccc21	0.0%	-0.4%	-4.7%	?	7.94µM*	7.08µM*
COCCCN(C(=O)c1ccco1)c1nc(-c2cc(OC)ccc2OC)cs1	?	?	89.1µM*	11.2%	-4.1%	-22.9%
C=CCNC(=S)Nc1ccc(Cl)cc1	18.6%	0.8%	-13.1%	5.1%	-11.6%	11.9%[46.1 µM]
Cc1ccc(S(=O)(=O)N(C)C[C@H]2Oc3cc(C#Cc4ccccc4)ccc3S(=O)(=O)N([C@H](C)CO)C[C@@H]2C)cc1	33.5%	.	.	-3.0%	.	.
Cc1ccc(-c2nn3c(C)nnc3c3ccccc23)cc1S(=O)(=O)NCC(C)O (configuration not stated)	90.1%	.	2.3%	.	-15.0%[46.1 µM]	.
O=[N+]([O-])c1ccc(N2CCN(C(=S)NCc3ccc(Cl)cc3)CC2)cc1	?	11.2µM*	5.5%	-12.9%	.	.
Cc1nnc(NC(=O)c2nc(SCc3ccccc3F)ncc2Cl)s1	-23.5%	.	2.4%	.	-0.6%[46.1 µM]	-11.5%[46.1 µM]
COCCCn1c(=N)c(C(=O)NC2CCCC2)cc2c(=O)n3cccc(C)c3nc21	54.0%	.	-8.5%	.	?	19.7%[46.1 µM]
Cc1ccc2oc(-c3cccc(N)c3)nc2c1	-34.2%	-10.5%	-1.6%	31.6µM*	?	12.6µM*
COc1ccc(C(C)=O)cc1COC(=O)CNC(=O)c1cc(C)cc(C)c1	-7.4%	-15.3%	31.6µM*	-2.3%	.	.
CCOc1ccc(Cl)cc1C(c1c(C)[nH][nH]c1=O)c1c(C)[nH][nH]c1=O	43.8%	14.9%	?	18.2%	-13.6%[46.1 µM]	-12.0%[46.1 µM]
Cc1cccc(N2C(=O)CC(Sc3ccccc3C(=O)O)C2=O)c1 (configuration not stated)	-20.9%	9.8%	14.1µM*	5.62µM*	9.1%	?
COc1ccccc1CNC(=O)CCS(=O)(=O)c1cccs1	52.3%	-5.4%	35.5µM*	-5.7%	3.6%	1.8%
COCC(=O)N(CCc1ccccc1)Cc1cc2cc(C)ccc2nc1Cl	-15.0%	-4.8%	39.8µM*	19.9%	.	.
NC(=O)c1c(NC(=O)C2CCCO2)sc2c1CCC2 (configuration not stated)	47.1%	?	7.9%	-3.3%	6.6%	17.4%
COc1cc2nc(C)sc2cc1SC	-3.2%	?	11.9%[11.4 µM]	?	12.7%	-2.0%
O=C(Nc1ccc(N2CCCCC2)cc1)c1ccccn1	2.82µM*	-18.0%	-2.0%	?	0.517µM*	0.461µM*
Cc1c(Cl)cccc1NC(=O)CSc1ncc2c(n1)-c1ccccc1N(C)S2(=O)=O	?	.	5.3%	.	-19.2%[46.1 µM]	.
